Experiment: RPMI8226 myeloma cell viability, profiling panel, resazurin fluorescence, basal, 24 h, PK04 Diversity Set (AID 1180);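 note: RPMI8826 multiple myeloma cell line at 5000 cells per well; test concentration not given here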
Conditions: higher = more signal

Row | SMILES | z-score
1 | CC(C)c1ccc(NN2C(C(O)C(C)c3ccccc3)C=CC3C(=O)N(c4ccccc4)C(=O)C32)cc1 (stereo unspecified) | -1.2
2 | CC(C)C[C@@H]1NC(=O)[C@@H]2C[C@H](C(=O)NCCCCCCNC(=O)CS)[C@H](c3ccc(O)cc3)N2C1=O | -0.898
3 | COC(=O)Cn1c(C(=O)N(C)C)cc2c1C[C@H]1CN(C(=O)c3ccccc3)[C@@](Cc3ccccc3)(C(=O)OC)[C@@H]21 | 1.09
4 | COCCOC(=O)N1C(=O)[C@@]2(c3cc(C#CCC(C(=O)OC)C(=O)OC)ccc31)[C@H](c1ccc(O)cc1)N1[C@H](c3ccccc3)[C@H](c3ccccc3)OC(=O)[C@H]1[C@@H]2C(=O)N1CCc2cc(OC)c(OC)cc2C1 | -0.92
5 | Cc1ccc(S[C@]2(C(=O)NCc3ccccc3)CC(=O)N(Cc3ccccc3C(F)(F)F)[C@@H]2c2ccc(CO)cc2I)cc1 | -1.28
6 | O=C1C2C=CC(C(O)C3CCCCC3)N(Nc3ccccc3F)C2C(=O)N1c1ccccc1 (stereo unspecified) | -0.14
7 | CC[C@H]1C2=C3C(CC[C@H]4C(OCc5ccc(F)cc5C(F)(F)F)OC[C@](C)([C@@H]34)N(C(=O)OC(C)(C)C)C2)C(COC(C)=O)C1COC(C)=O (stereo partly specified) | -0.866
8 | CC1CC/C=C\[C@H]2OC34C=CCN(CCN5CCOCC5)C(=O)[C@H]3N(C(CO)C(C)C)C(=O)[C@@H]4C2C(=O)O1 (stereo partly specified) | -0.465
9 | COC(=O)C[C@H]1O[C@]2(C(=O)N(C)c3ccccc32)[C@@H](C)[C@@H]1[Si](C)(C)c1ccccc1 | 1.22
10 | O=C1O[C@@H](c2ccccc2)[C@@H](c2ccccc2)N2[C@@H](c3ccc(OCCO)cc3)[C@]3(C(=O)Nc4ccc(C#CC5=CCCCC5)cc43)[C@@H](C(=O)Nc3nc4ccccc4s3)[C@H]12 | -1
11 | CCCCN1CC=CC23O[C@@H]4/C=C\CCCOC(=O)C4[C@H]2C(=O)N(CCCCCCO)[C@@H]3C1=O (stereo partly specified) | 0.983
12 | COC(=O)[C@@]1(Cc2ccc(F)cc2)[C@H]2c3cc(C(=O)N(C)C)n(CCF)c3C[C@H]2CN1C(=O)c1ccccc1 | 0.034
13 | CCc1cccc(NC(=O)O[C@H]2[C@H](OC(=O)Nc3ccccc3-c3ccccc3)[C@H](OC(=O)Nc3ccccc3-c3ccccc3)[C@@H](OC)O[C@@H]2CO)c1 | -0.254
14 | C=C(COC)C(=O)CC[C@H](OC(C)=O)c1ccccc1OCCO | -2.37
15 | COC(=O)C(CC#Cc1ccc2c(c1)[C@]1(C(=O)N2)[C@H](c2ccc(OCCO)cc2)N2[C@H](c3ccccc3)[C@H](c3ccccc3)OC(=O)[C@H]2[C@@H]1C(N)=O)C(=O)OC | -1.43
16 | COc1ccc([Si](C)(C)[C@H]2[C@H](CC(=O)N(CCO)Cc3ccccc3)O[C@@]3(C(=O)N(Cc4cccc(N5CCCCC5=O)c4)c4ccccc43)[C@@H]2C)cc1 | -3.16
17 | COCCCNC(=O)[C@@]1(Cc2ccccc2I)c2ccccc2C(=O)N(Cc2ccccc2C(F)(F)F)[C@H]1c1ccc(CO)cc1 | 0.426
18 | CC[C@@H](O[Si](C#C[Si](C(C)C)(C(C)C)C(C)C)(C(C)C)C(C)C)c1cn([C@H](C)c2ccccc2)nn1 | 0.328
19 | COCCOC(=O)N1C(=O)[C@@]2(c3cc(C#CCC(C(=O)OC)C(=O)OC)ccc31)[C@H](C(=O)N1CCc3cc(OC)c(OC)cc3C1)[C@H]1C(=O)O[C@H](c3ccccc3)[C@H](c3ccccc3)N1[C@@H]2c1ccccc1OCCO | 0.637
20 | CCCNC(=O)[C@@]1(Sc2ccc(C)cc2)CC(=O)N(Cc2cc(C(F)(F)F)cc(C(F)(F)F)c2)[C@@H]1c1ccc(CO)cc1 | 0.18
21 | Cc1ccc(S[C@]2(C(=O)NCc3ccccc3)CC(=O)N(Cc3ccccc3Cl)[C@@H]2c2ccc(CO)cc2)cc1 | 0.335
22 | CC1(C)OB(/C=C\CC(OC(=O)c2ccncc2)c2ccccc2)OC1(C)C (stereo unspecified) | 0.143
23 | COc1cc(Cc2cc3c(c(-c4ccccc4)n2)[Si](C(C)C)(C(C)C)OC3)cc(OC)c1OC | 0.542
24 | C=CCOC(=O)[C@H]1[C@@H]2C(=O)O[C@@H](c3ccccc3)[C@@H](c3ccccc3)N2[C@@H](c2ccc(OCCOC(=O)[C@@H]3C[C@@H]4C(=O)N[C@@H](Cc5ccccc5)C(=O)N4[C@@H]3c3ccc(O)cc3)cc2)[C@]12C(=O)Nc1ccc(I)cc12 | -0.721
25 | CC1C2C(CCCO)=CC(C3C(=O)N(C(N)=O)C(=O)C23)N1Cc1cccc(OC(F)(F)F)c1 (stereo unspecified) | -0.907
26 | COC(=O)[C@@]1(Cc2ccccc2)[C@H]2c3cc(C(=O)N(C)C)n(Cc4nc5ccccc5[nH]4)c3C[C@H]2CN1C(=O)c1ccccc1 | -0.139
